High-throughput results deposited in PubChem by National Center for Advancing Translational Sciences (NCATS).
This is a sample that favours compounds with a hit; in the whole collection about 11% have one here.
HPGD block = HPGD (human) dehydrogenase inhibition. P15428. purified HPGD, NADH fluorescence kinetic, PGE2 substrate. Potency, µM, inactives show at the top dose activity change, negative = inhibition, actives largely listed as inhibitors. 4.3% of 150,000 active. AID 894; also: potency is read from the fitted curve at half-maximal effect
Target sequence (P15428 whole entry, looked up): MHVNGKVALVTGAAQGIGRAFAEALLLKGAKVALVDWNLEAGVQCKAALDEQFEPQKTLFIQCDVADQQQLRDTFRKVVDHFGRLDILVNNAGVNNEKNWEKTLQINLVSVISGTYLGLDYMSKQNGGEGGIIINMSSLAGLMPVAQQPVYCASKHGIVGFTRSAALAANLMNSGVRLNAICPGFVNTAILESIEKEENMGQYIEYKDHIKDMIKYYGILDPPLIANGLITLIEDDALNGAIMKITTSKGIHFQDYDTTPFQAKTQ
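20 nM HPGD preincubated 15 min at room temperature with compound in 50 mM Tris-HCl pH 8, 0.01% Tween 20. Started with 1 mM NAD+ and 30 uM prostaglandin E2; NADH fluorescence (360/450 nm) read 5 times over 30-s intervals, last minus first.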
ALDH1A1 inh = ALDH1A1 (human) enzyme inhibition. P00352. Purified ALDH1A1, NADH fluorescence, propionaldehyde substrate. Potency, µM (highest dose often 75.3 µM), for the others: top-dose activity, negative = inhibition, actives largely listed as inhibitors. 7.3% of 220,000 active;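 also: potency is read from the fitted curve at half-maximal effect; plate controls were no enzyme wells and a reference inhibitor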
KDM4E inh = inhibitors of human JMJD2E histone demethylase | JMJD2E catalytic domain, FDH-coupled NADH fluorescence (FDH is formaldehyde dehydrogenase) | Potency, µM (top dose mostly 57.1 µM), inactives show at the highest dose activity change, negative = inhibition, hits mostly inhibitors | 1.6% of 230,000 active | B2RXH2;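 also: potency is read from the fitted curve at half-maximal effect; 0% = wells with enzyme and -100% = buffer wells without enzyme; nearly all actives have a fitted effect of over 50% in size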
Target sequence (B2RXH2 1-337 limits assumed): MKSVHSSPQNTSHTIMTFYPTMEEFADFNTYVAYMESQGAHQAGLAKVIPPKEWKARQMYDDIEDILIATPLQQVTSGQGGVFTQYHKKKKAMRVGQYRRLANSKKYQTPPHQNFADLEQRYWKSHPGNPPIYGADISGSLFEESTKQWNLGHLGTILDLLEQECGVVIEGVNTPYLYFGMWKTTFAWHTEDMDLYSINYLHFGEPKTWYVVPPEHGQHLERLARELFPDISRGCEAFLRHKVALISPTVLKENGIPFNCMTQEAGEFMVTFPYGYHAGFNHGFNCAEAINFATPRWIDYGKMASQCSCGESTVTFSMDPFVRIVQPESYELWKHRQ
PNC assembly inh = blocks assembly of the perinucleolar compartment; PC3M PTB-GFP, PNC prevalence imaging, 16 h; active compounds read low; activity change (PNC), negative = inhibition, % at 10 µM; 3.1% of 140,000 active; AID 2417;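 active = readout at or below -70, meaning at least 70% loss of cells showing the perinucleolar compartment, a nuclear body marking cancer cells; inconclusive = readout between -30 and a set limit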;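 also: plate controls were DMSO wells for no effect and camptothecin positive control wells for full effect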
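Read-out is percentage of cells bearing a perinucleolar compartment, from automated 20x imaging of fixed, Hoechst-stained PC3M PTB-GFP cells. Cells were seeded 4 h, then exposed 16 h to compound (23 nl of library stock) in duplicate plates.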
Active calls of the source: *; u = inconclusive; x = no result given; ! = not confirmed by another sample; [ ] = another dose, or the depositor's remark. Unless noted, calls follow the shape of the dose curve; as a rule, active = well fitted inhibition curve with a large enough effect (not every such curve was filed as active); inconclusive = small, poorly fitted or top-dose-only effect, or another doubt; inactive = no such curve, though single readings can be large or run the other way. Unless noted, % is scaled to controls: 0 for no effect and ±100 for the full control effect.

SMILES	HPGD block	ALDH1A1 inh	KDM4E inh	PNC assembly inh
Clc1ccc(OCCCc2nc(-c3cccnc3)no2)c(Cl)c1	x	3.5%	-19.4%	8.0
CCC(=O)N(CC(=O)Nc1sc(C)c(C)c1C(N)=O)C1CCCCC1	-7.2%	u	0.8%	u
O=c1cc(-c2ccc(O)cc2)oc2c(O)c(O)c(O)c(O)c12	x	-2.7%	12.6µM*	x
CN(C)c1ccc(C(=C2C=CC(=[N+](C)C)C=C2)c2ccccc2)cc1	u	8.91µM*!	x	x
CCN1C(=O)/C(=C/c2cn(C)nc2C)SC1=S	-11.6%	3.98µM*	-3.2%	30.3
CN(C)CCCN1c2ccccc2C(C)(C)c2ccccc21	-7.4%	-7.6%[13.5 µM]	x	x
O=C1CC(N2CCC(c3nc4ccccc4o3)CC2)C(=O)N1c1ccc(Cl)c(C(F)(F)F)c1 (stereo unspecified)	20µM*	8.91µM*	1.9%	13.7
Cc1ccc(/C=C/C(=O)c2ccccc2O)cc1	x	x	-23.6%	x
Cc1cc(C)c(C)c(S(=O)(=O)NCc2ccc(C(=O)N3CCCCC3)cc2)c1C	2µM*	u	-6.2%	57.5
Cc1ccc(NC(N)=S)cc1C	-9.3%	-3.2%	-3.9%	-125.2*
CN(C(=O)Cn1nnc(-c2cccnc2)n1)C1CCCCC1	x	x	-1.7%	x
O=C(CCC(=O)OCC(=O)c1ccc(Cl)cc1Cl)Nc1cccc2cccnc12	-17.1%	28.2µM*	7.9%	26.1
C=CCn1c(SCc2ccc(C(=O)Nc3ccccc3)cc2)nnc1-c1ccccc1	u	-5.8%	u	-25.6
COCCn1c(SCC(=O)c2ccc3c(c2)OCCO3)nnc1-c1ccco1	-11.3%	u	-3.7%	45.9
CC1C(=O)NN=C1C(=O)N/N=C\c1ccc(O)cc1O (stereo unspecified)	-9.1%	11.2%	22.4µM*	29.9
Cc1ccc(C(=O)Nc2ccc(C(=O)N3CCCCC3)cc2)cc1	x	u	1.6%	x
Nc1cc(N)nc(SCCOc2ccccc2F)n1	-20.6%	1.5%	u	u
C=CCn1c(NC(=O)CC)c(C(=O)OCC)sc1=S	20µM*	u	6.2%	1.4
N/N=C1/c2ccccc2N[C@H]1OC(=O)Nc1ccccc1	-4.5%	-10.5%[13.5 µM]	x	x
CCOC(=O)c1c(NC(=O)Cc2cccs2)sc(C(=O)N2CCCCC2)c1C	7.08µM*	2.51µM*	-2.2%	21.6
COC(=O)c1ccc(NC(=S)NC(=O)c2c(Cl)cnn2C)cc1	-47.7%	1.6%	-2.5%	61.4
S=C(NCCc1ccccc1)Nc1ccccn1	-5.3%	3.16µM*	-29.6%	10.8
O=C(CSc1nnc(CNC(=O)C23CC4CC(CC(C4)C2)C3)n1-c1ccc(F)cc1)Nc1ccc(F)cc1	-5.9%	9.6%	-5.2%	-3.2
CN1CCN(C(=S)c2cn(CCOc3ccccc3F)c3ccccc23)CC1	x	9.8%	-6.9%	x
CC1CCN(c2ccccc2NC(=S)NC(=O)C(C)(C)C)CC1	x	1.26µM*	-9.5%	x
SMILES	HPGD block	ALDH1A1 inh	KDM4E inh	PNC assembly inh
C=CC(C)N1C(=O)S/C(=C\c2ccc(N3CCOCC3)cc2C)C1=O (stereo unspecified)	-15.2%	u	-2.3%	36.1
COCCNC(=O)C(C)Oc1ccc(Cl)cc1Cl (stereo unspecified)	31.6µM*	10.5%	-2.1%	40.2
C=CCOc1ccc(CC(=O)O)cc1Cl	-9.8%	15.4%	x	x
COc1ccc(S(=O)(=O)Cc2ccc(C(=O)N3CCC(C(N)=O)CC3)o2)cc1	-8.1%	4.8%	6.2%	-85.1*
O=c1c(-c2cc(F)cc(F)c2)nc2cnc(N3CCNCC3)nc2n1CCc1ccccc1	-29.4%	u	x	x
N#Cc1ccc(N2C(=O)[C@@H]3C(C(=O)c4ccc5ccccc5n4)=NN[C@@H]3C2=O)cc1	-19.9%	7.94µM*	1.9%	30.9
CC1(C)CC(=O)C2=C(C1)OC(N)=C(C#N)C2c1ccoc1 (stereo unspecified)	x	u	-11.7%	x
CCN1CCN(c2nc3c(c(=O)[nH]c(=O)n3C)n2CCSc2nc3ccccc3s2)CC1	-7.4%	6.7%	-4.5%	-16.3
CCc1cc(=O)oc2cc3occ(-c4ccc(OC)c(F)c4)c3cc12	u	-9.2%	u	-93.1*
CC(C)CCN1CCc2nc(-c3ccccc3)c3c(c2C1)COC(C)C3 (stereo unspecified)	x	-16.6%[13.5 µM]	x	x
COc1cccc(OCC(O)CO)c1 (stereo unspecified)	5.0%	4.5%	9.4%	31.7
NS(=O)(=O)c1cccc(NC(=O)Cc2ccc(Cl)c(Cl)c2)c1	x	7.2%	-9.8%	x
Cc1ccc(SCC(=O)N2c3ccccc3Sc3ccccc32)cc1	-21.8%	3.55µM*	2.5%	13.4
COc1ccc(CN=Cc2[nH]c3ccc(Br)c(Cl)c3c2O)cc1	u	3.98µM*	-8.0%	u
CC(C)[C@@H](CC(=O)N[C@@H]1CCCC[C@H]1C(=O)N[C@H](CC(=O)N[C@@H](CCC(=O)O)CC(=O)O)Cc1ccccc1)NC(=O)C[C@H](CO)NC(=O)[C@@H]1CCCC[C@H]1N	-6.5%	2.8%	-13.1%	x
C/C(CC(=O)N(C(C)C)C(C)C)=N\NC(=O)COc1ccc(Br)cc1Br	-23.5%	10.9%	-1.9%	-109.0*
O=C(CCc1nnc(CCCCc2ccccc2)o1)NCCN1CCOC1=O	x	0.112µM*	-3.7%	x
c1c2c(cc3sc(N4CCOCC4)nc13)OCO2	28.2µM*	10µM*	-23.0%	-6.3
O=C(c1ccc(CN2CCc3ccccc3C2)cc1)N1CCc2ccccc2C1	3.16µM*	-11.6%	-2.2%	16.2
COc1cccc(NC(=O)CN2CCN(S(=O)(=O)c3ccc(F)cc3)CC2)c1	1.0%	10.3%	1.2%	-111.3*
O=C(CN1CCN(c2ccccn2)CC1)Nc1cccc(C(F)(F)F)c1	4.5%	9.46µM*	-23.0%	25.6
COC(=O)c1cc(NC(=O)c2c(Cl)cnn2C)cc(C(=O)OC)c1	-9.5%	-5.2%	-8.1%	-100.8*
CCN(CC)S(=O)(=O)c1cccc(NC(=O)C2SC(=Nc3ccc(C)cc3C)C(C(=O)NCC3CCCO3)=C2N)c1 (stereo unspecified)	-6.2%	-6.0%	-3.9%	u
Oc1ccccc1/C=N/NC1=NCCCCC1	u	-6.1%	u	-18.6
O=C(NCC1CCCO1)c1ccc(C(=O)NCC2CCCO2)cc1 (stereo unspecified)	-10.3%	0.1%	-1.6%	13.0
CSC1=NC(C)(C)C=C(/C=C/c2ccc(Cl)cc2)N1	x	20µM*	-13.9%	x
Cn1cccc1C(=O)N1CCC[C@@]2(CCN(C(=O)Nc3cccc(C#N)c3)C2)C1	-11.5%	-11.7%	x	x
Cc1nnc(SCc2ccc([N+](=O)[O-])cc2)o1	x	-8.1%	-5.4%	x
CCC1Oc2nc(SC)nnc2-c2ccccc2N1C(=O)c1ccccc1 (stereo unspecified)	-10.8%	-6.7%	2.4%	1.0
COc1cc(NC(=O)CN2C(=O)NC(C)(c3ccc4ccccc4c3)C2=O)c(C)cc1[N+](=O)[O-] (stereo unspecified)	-20.5%	-14.1%	3.8%	4.5
